# The full list was thinned out, with hits kept by preference.
# Marburg entry inh – Marburg virus entry inhibition; Marburg virus pseudotyped entry inhibition, cell reporter; Potency, µM (highest dose often 37.8 µM), without a hit: top-dose activity change, negative = inhibition, most hits filed as inhibitors; 300,000 compounds, 1.8% hits; AID 540276; calls by dose curve; tested in HEK293 cells; further: potency means the concentration at half of the fitted maximal effect; on the % scale 0 is the no-effect control and ±100 the full control effect
# Lassa entry inh – inhibitors of Lassa virus binding or cell entry. Lassa virus pseudotype entry inhibition, cell reporter. AID 540256. Potency, µM (titrated, usually from 37.9 µM), for the others: at the highest dose activity change, negative = inhibition, most hits filed as inhibitors. 300,000 compounds, 1.2% hits; calls by dose curve; tested in HEK293 cells; further: potency means the concentration at half of the fitted maximal effect; on the % scale 0 is the no-effect control and ±100 the full control effect; nearly all actives have a fitted effect of over 50% in size
# Shiga toxin inh – inhibitors of Shiga toxin in Vero cells. Vero cells, Shiga toxin protein synthesis inhibition reporter. inhibition, % at 38.7 µM. 290,000 compounds, 9.2% hits; in the data active means inhibition mostly above about 28%, no sharp cut-off; inactive means mostly below about 43%; further: 0% is about no effect
# Vaccinia mCherry – inhibitors of vaccinia virus infection (mCherry reporter signal); Potency, µM (top dose mostly 36.5 µM), without a hit: at the highest dose activity change, negative = inhibition, usual class: inhibitors; Vaccinia virus mCherry reporter infection, fluorescence; AID 720579; 310,000 compounds, 0.63% hits; calls by dose curve; tested in A549 cells; further: potency means the concentration at half of the fitted maximal effect; on the % scale 0 is the no-effect control and ±100 the full control effect; nearly all actives have a fitted effect of over 35% in size
# Vaccinia Venus – inhibitors of vaccinia virus (Venus reporter). Vaccinia virus Venus reporter expression, fluorescence. Potency, µM (series often up to 36.5 µM), for inactives: at the highest dose activity change, negative = inhibition, actives largely listed as inhibitors. 330,000 compounds, 0.46% hits. AID 720580; calls by dose curve; tested in A549 cells; further: potency means the concentration at half of the fitted maximal effect; on the % scale 0 is the no-effect control and ±100 the full control effect; nearly all actives have a fitted effect of over 30% in size
# CHX counter – counter-screen for Shiga toxin inhibitors: cycloheximide protein synthesis inhibition; cell reporter, cycloheximide protein synthesis inhibition counterscreen; max response, %; 300,000 compounds, 12% hits; in the data active means max response mostly above about 13%, no sharp cut-off; inactive means mostly below about 14%; further: read at 38.3 µM for the half of the compounds with a filed dose; 0% is about no effect
# Active calls of the source: *; i = inactive; ? = inconclusive; nt = no result given; [ ] = another dose, or the depositor's remark.
SMILES,Marburg entry inh,Lassa entry inh,Shiga toxin inh,Vaccinia mCherry,Vaccinia Venus,CHX counter
COc1ccc(OCCN2C(=O)c3ccccc3C2=O)cc1,2%[46.1 µM],29%,90*,i,5%,29*
C=CCN=C1S/C(=C/c2ccc([N+](=O)[O-])cc2)C(=O)N1CC=C,-5%[46.1 µM],-5%,-2,?,6%[7.34 µM],-1
CC(C)(C)c1ccc(NC(=O)Nc2ccc(F)cc2)cc1,?,?,68*,?,-23%,42*
CCn1ncc(/C=N\NC(=O)COc2ccccc2)c1C,-19%,-1%,67*,-23%,-6%,9
CC(C)CN1C(=O)N(C)C(=O)C2N=CN=C21 (centres undefined),23%,nt,nt,nt,nt,nt
CCc1ccc(C(=O)Nc2ccc3nc(C)ccc3c2)cc1,?,?,48,-4%,-22%,31*
OC(c1ccccc1)(c1ccc(Cl)cc1)C1CN2CCC1CC2 (centres undefined),?,13µM*,-5,-3%,?,-1
Cc1ccc(CN2C(=O)CCC2C(=O)NCCc2ccccc2)cc1 (centres undefined),nt,nt,-10,nt,nt,-2
COc1ccc(C(N)c2csc(Nc3ccc(C(F)(F)F)cn3)n2)cc1 (centres undefined),nt,nt,nt,-7%,-26%,nt
CCOc1ccc(CCNC(=O)c2[nH]c3cc(OC)ccc3c2Sc2ccccc2)cc1OCC,?,22%[46.1 µM],nt,-7%,-17%,nt
COc1cc(/C=C(\C#N)C(=O)Nc2ccccn2)ccc1O,?,nt,52*,-13%,-8%,19*
Cc1nc2ccc(NC(=O)c3sccc3C)cc2s1,-26%,?,64*,-14%[1.46 µM],-19%,64*
CN1CCN(NC(=O)Nc2ccc(Br)cc2Cl)CC1,?,-2%[46.1 µM],38,-16%,-17%,16*
COc1ccc2c(c1)/C(=N/OC(=O)c1cccs1)CCC2,21%[46.1 µM],-2%,43,i,4%,42*
CCc1ccccc1N(CC)C(=O)CCc1nc(-c2ccc(C)cc2)no1,?,10µM*,15,nt,-25%,5
O=C1C2C3C=CC(CC3)C2C(=O)N1c1ccc(Cl)cc1 (centres undefined),nt,nt,nt,nt,nt,-1
COc1ccc(-c2cc(C(=O)Nc3cc(C)nn3-c3ccccc3)no2)cc1,12%,1%,72*,nt,nt,40*
Cc1ccc(OCCNC(=O)Cn2cnc3c(=O)n(C)c(=O)n(C)c32)cc1C,18%,-8%,4,nt,nt,-4
O=C(Nc1ccc(Cl)cc1)c1cccc(N2C(=O)C3C4CCC(C4)C3C2=O)c1 (centres undefined),?,?,52*,-20%,-25%,23*
Cc1cc(SCc2ccccc2C)nc(=O)[nH]1,nt,nt,-4,nt,nt,11
CCOC(=O)C1CCN(S(=O)(=O)c2cccc(-c3cn4cc(Cl)ccc4n3)c2)CC1,-12%,-20%,14,nt,-22%,7
O=c1cc(-c2ccccc2)[nH]c2ccc(F)cc12,-45%,?,17,i,?,16
COc1ccccc1CNC(=O)c1ccc(-c2ccccc2C(F)(F)F)o1,-25%,?,11,11µM*,?,-1
CCn1c(C)nnc1SCC(=O)Nc1ccc2c(c1)OCCO2,?,2%,26,-17%,-12%,13*
CCOC(=O)Cn1nnc(-c2ccc([N+](=O)[O-])cc2)n1,13%,3%,14,i,-17%,11*
SMILES,Marburg entry inh,Lassa entry inh,Shiga toxin inh,Vaccinia mCherry,Vaccinia Venus,CHX counter
Cc1ccc(NC(=O)CNCC2CCCCC2)cc1S(=O)(=O)N(C)C,nt,nt,13,nt,nt,-3
CCN(C(=O)C1=COCCO1)c1nc2c(C)cccc2s1,?,?,nt,?,-6%,nt
COc1ccc(/C=C2\NC(=S)N(CC3CCCO3)C2=O)c(OC)c1 (centres undefined),-18%,1%,34,-7%,-8%,23*
COc1cccc(C(=O)Nc2cnn(C(C)C)c2)c1,-4%,-3%,94*,i,-11%,32*
O=C(NCC(c1ccco1)N1CCN(c2ccccc2F)CC1)C(=O)NC1CCCC1 (centres undefined),2%,-23%,nt,-8%,-5%,nt
COC(=O)C1=C(C)N(Cc2ccccc2)C(=NCCc2c[nH]c3ccccc23)N[C@H]1c1cccc(F)c1,nt,nt,nt,?,13µM*,nt
c1ccc(CSc2nnc(NC3=NCCCCC3)s2)cc1,0%[46.1 µM],26%,102*,-9%,-27%,44*
CC(C)[C@@H](CO)NC(=O)c1ccc2c3n(nc2c1)-c1ccc(Cl)cc1CO3,nt,nt,46*,?,?,34*
COc1ccc(-c2cc(C(=O)Nc3cnn(Cc4ccc(F)cc4)c3)no2)cc1OC,-23%[46.1 µM],?,nt,2%,-2%,nt
O=C(COC(=O)c1ccccc1Cl)Nc1nccs1,15%,6%,18,i,-9%,11*
CCN1CCc2c(sc(NC(=O)c3ccc(S(=O)(=O)N(CC)c4ccccc4)cc3)c2C(N)=O)C1,?,?,18,?,11µM*,7
COc1ccc2c(c1)c(=O)c(C(=O)c1ccc(C)c(C)c1)cn2CC(=O)Nc1ccc2c(c1)OCCO2,2%[46.1 µM],1%[46.1 µM],nt,12%,0%,nt
CCOc1nc(C)ccc1-c1noc(CC)n1,20%,0%,-2,nt,nt,-3
CC1CCCN(C(=O)CSc2nnc(-c3c[nH]c4ccccc34)o2)C1 (centres undefined),6%,?,72,-14%,-8%,35*
c1coc(-c2nnc(-c3ccc4c(c3)OCO4)o2)c1,nt,nt,52*,nt,nt,22*
O=C(COc1cccc(Br)c1)N/N=C/c1ccc2c(c1)OCCO2,nt,nt,nt,i,-8%,nt
COC(=O)c1sc2ccccc2c1N,nt,nt,60*,i,-8%,32*
Cc1ccc(-c2nc3sc(CCNC(=O)c4ccc(Br)o4)c(C)n3n2)cc1,nt,?,nt,-8%,-3%,nt
CN(Cc1ccccc1)C1=CC(=[N+]2CCCC2)CC(C)(C)C1,?,?,3,-25%,-4%,-3
Cc1cc(N2CCCCCC2)nc2ccccc12,-4%,-9%,12,i,-5%,19
Cc1cc(N2CCN(c3ccc(F)cc3)CC2)nc2cc(O)ccc12,nt,nt,-2,?,-17%,-8
Cc1sc2nc(CSc3ccc([N+](=O)[O-])cc3)[nH]c(=O)c2c1C,nt,nt,16,nt,nt,-2
Cc1ccc(C(=O)CSc2ncnc3ccccc23)o1,?,?,110*,?,?,26*
COc1ccc(-c2nc3ccccc3n3c(-c4ccc(OC)cc4)c4c(=O)n(C)c(=O)n(C)c4c23)cc1,-13%[46.1 µM],12%[46.1 µM],nt,-23%,-14%,nt
COC(=O)c1ccccc1S(=O)(=O)Oc1ccc(-c2ccc(C(=O)O)cc2)cc1,-5%[46.1 µM],nt,1,3%,8%,4
SMILES,Marburg entry inh,Lassa entry inh,Shiga toxin inh,Vaccinia mCherry,Vaccinia Venus,CHX counter
Cc1cccc2c(N3CCCC3)nc(CNS(=O)(=O)c3ccc4ccccc4c3)nc12,nt,nt,nt,-13%,8%,nt
CCCN(CC1CCCO1)C(=O)c1cc(COc2cccc(OC)c2)on1 (centres undefined),21%,24%,26,-15%,-6%,14*
CNc1ccc(/C=C2\C=Cc3ccccc32)cc1,nt,nt,nt,-23%,-22%,nt
N#Cc1cc2c(nc1SCC(=O)O)CCCC2,4%,6%,-19,nt,nt,3
COc1ccc(OC)c(NC(=O)C2CCN(c3ncccn3)CC2)c1,12%,-3%,-12,nt,nt,-2
COC(=O)c1cn(CCOc2ccccc2)c2ccccc12,-26%,?,79*,nt,?,55*
O=C(/C=C/c1cccc([N+](=O)[O-])c1)c1ccccc1,-27%[14.2 µM],nt,nt,nt,nt,nt
COc1cccc(Nc2nc(-c3cccc(N4C(=O)c5ccccc5C4=O)c3)cs2)c1,?,?,30,-16%,-17%,33*
COc1cccc(N2CCN(C(=O)c3cc4c(=O)n(Cc5cccs5)ccc4nc3C)CC2)c1,nt,-16%[46.1 µM],nt,-17%,-18%,nt
Cc1cc(C(=O)COc2cccnc2[N+](=O)[O-])c(C)n1Cc1ccco1,?,-32%,10,-12%,-8%,14
O=C(Nc1nnc(-c2ccc3c(c2)CCCC3)o1)c1c(F)cccc1F,20%[46.1 µM],-17%,76*,-7%,-7%,26
